# Experimental data reported in PubChem BioAssay (EPA / NIEHS).
# “And” between values parts separate entries of the source, which are not always exact repeats. Equal entries are not always repeated. Inconclusive results are not listed. The source made the active and inactive calls. How the source made its calls: active means hit-call score of the fitted dose curve at least 0.9, where 1 is the maximum; inconclusive means response in the unintended direction; inactive means score below 0.9.
# How the values were obtained:
# CDK2 (gene 1017) = CDK2 (gene 1017) (UniProt P24941); test: NVS_ENZ_hCDK2: NovaScreen (NVS) Enzymatic Assay for human Cyclin-Cependent Kinase 2 (CDK2) (AID 2283144)
# Outline: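 Cell-free recombinant human CDK2 with fluorescent substrate, product separated by electrophoretic mobility shift; 1 hr read. Primary screen at 25 uM in duplicate, actives retested in concentration-response up to 50 uM; loss of signal versus DMSO.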
# [1] = target: human Beta-secretase (BACE), BACE1 (gene 23621) (UniProt P56817); test: NVS_ENZ_hBACE: NovaScreen (NVS) Enzymatic Assay for human Beta-secretase (BACE) (AID 2283140);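 further: hits are inhibitors that reduce fluorescent substrate signal versus DMSO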
# Outline: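 Cell-free assay of recombinant Sf9-expressed human BACE with fluorescent substrate, read by fluorescence intensity after 1 h. Primary screen in duplicate at 25 uM; actives then run in concentration series; loss of signal relative to DMSO.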
# [2] = target: human Caspase 5 (CASP5), CASP5 (gene 838) (UniProt P51878); test: NVS_ENZ_hCASP5: NovaScreen (NVS) Enzymatic Assay for human Caspase 5 (CASP5) (AID 2283137)
# Outline: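 Recombinant human caspase 5 expressed in E. coli, fluorogenic substrate, fluorescence read 2 h after dosing. Single-point 25 uM duplicate screen, then concentration-response to maximum 50 uM for actives; DMSO baseline.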
# [3] = target: human Aurora Kinase A - serine/threonine-protein Kinase 6 (AurA), AURKA (gene 6790) (UniProt O14965); test: NVS_ENZ_hAurA: NovaScreen (NVS) Enzymatic Assay for human Aurora Kinase A - serine/threonine-protein Kinase 6 (AurA) (AID 2283142)
# Outline: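 Cell-free enzymatic assay with human Aurora A, 1 hour after dosing. Fluorescent substrate turnover detected after electrophoretic mobility shift separation of substrate and product. Screened at 25 uM, actives retested in concentration-response up to 50 uM.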
# [4] = target: human Casein Kinase 2- alpha 2 beta 2 (CK2a2b2), CSNK2A1 (gene 1457) (UniProt P68400); test: NVS_ENZ_hCK2a2b2: NovaScreen (NVS) Enzymatic Assay for human Casein Kinase 2- alpha 2 beta 2 (CK2a2b2) (AID 2283147)
# Procedure: (§1) NVS_ENZ_hCK2a2b2 is a biochemical, single-readout assay that uses extracted gene-proteins in a cell-free assay. Measurements were taken 1 hour after chemical dosing in a 384-well plate.NVS_ENZ_hCK2a2b2 is one of one assay component(s) measured or calculated from the NVS_ENZ_hCK2a2b2 assay. It is designed to make measurements of enzyme activity, a form of enzyme reporter, as detected with fluorescence intensity signals by Fluorescence and electrophoretic mobility shift technology.Data from the assay component NVS_ENZ_hCK2a2b2 was analyzed into 1 assay endpoint. This assay endpoint, NVS_ENZ_hCK2a2b2, was analyzed in the positive analysis fitting direction relative to DMSO as the negative control and baseline of activity. Using a type of enzyme reporter, loss-of-signal activity can be used to understand changes in the enzymatic activity as they relate to the gene CSNK2A1. Furthermore, this assay endpoint can be referred to as a primary readout, because this assay has produced multiple assay endpoints where this one serves a enzymatic activity function. To generalize the intended target to other relatable targets, this assay endpoint is annotated to the kinase intended target family, where the subfamily is serine/threonine kinase.
# (§2) Binding assays used specific radioligands (tritiated, iodinated) with non-radioactive competitive displacement ligands in agonist or antagonist protocols (as indicated) and various reference compounds and inhibitors to titrate specific binding to receptors and transporters. Most enzyme assays (CYPs, kinases, phosphatases, proteases, HDACs) used recombinant protein and specific substrates (fluorescence mostly, some colorimetric and radioactive) and inhibitors, followed by a biochemical separation of substrate and product. All assays for the biochemical HTS were initially run in duplicate at a single concentration (10 uM for CYP450 assays and 25 uM for all others). Assay-chemical combinations meeting a pre-defined threshold (e.g., 30% inhibition and other criteria defined below) were then run in singleton concentration-response format with maximum concentration of 20 uM for CYPs and 50 uM for all others. Each assay was run with positive and negative controls, and concurrent controls on every plate. The follow-up (secondary) screen tested active chemical-pairs in concentration series, as well as a few additional assays not tested in the primary screen, some selected negative inactives, and several cases re-run in the concentration series for confirmatory purposes.
# [5] = target: human Casein Kinase 1-delta (CK1D), CSNK1D (gene 1453) (UniProt P48730); test: NVS_ENZ_hCK1D: NovaScreen (NVS) Enzymatic Assay for human Casein Kinase 1-delta (CK1D) (AID 2283148)
# Procedure: as §1, with “NVS_ENZ_hCK1D” for “NVS_ENZ_hCK2a2b2”, “plate.NVS_ENZ_hCK1D” for “plate.NVS_ENZ_hCK2a2b2”, “NVS_ENZ_hCK1D,” for “NVS_ENZ_hCK2a2b2,”, “CSNK1D.” for “CSNK2A1.”
# as §2
# [6] = target: human AKT serine/threonine Kinase 2 (AKT2), AKT2 (gene 208) (UniProt P31751); test: NVS_ENZ_hAKT2: NovaScreen (NVS) Enzymatic Assay for human AKT serine/threonine Kinase 2 (AKT2) (AID 2283141)
# Outline: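 Cell-free fluorescence/electrophoretic mobility shift readout of recombinant human AKT2 activity, 1 h after chemical dosing. Duplicate primary screen at 25 uM, then singleton concentration-response up to 50 uM; loss of signal versus DMSO baseline.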
# [7] = target: human Caspase 4 (CASP4), CASP4 (gene 837) (UniProt P49662); test: NVS_ENZ_hCASP4: NovaScreen (NVS) Enzymatic Assay for human Caspase 4 (CASP4) (AID 2283143)
# Outline: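 The cell-free assay used E. coli-expressed enzyme with a fluorogenic substrate, read 2 h after dosing. Signal loss was scored versus DMSO. Screening was in duplicate at 25 uM, then singleton concentration-response up to 50 uM.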
# [8] = target: human Caspase 8 (CASP8), CASP8 (gene 841) (UniProt Q14790); test: NVS_ENZ_hCASP8: NovaScreen (NVS) Enzymatic Assay for human Caspase 8 (CASP8) (AID 2283146)
# Outline: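 E. coli-expressed enzyme was used in a cell-free fluorogenic substrate assay read 1 h after dosing. Loss of signal was scored relative to DMSO, and the primary screen was run in duplicate at 25 uM.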
# Caspase-3 (Homo sapiens) = Caspase-3 (Homo sapiens) (UniProt P42574); test: NVS_ENZ_hCASP3: NovaScreen (NVS) Enzymatic Assay for human Caspase 3 (CASP3) (AID 2283139)
# Outline: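 Recombinant human caspase-3 from E. coli with a fluorogenic substrate, read by fluorescence 1 h after dosing. Primary screen in duplicate at 25 uM. Actives (for example ≥30% inhibition) rerun as concentration-response up to 50 uM.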
# Chain of human Caspase 5 (CASP5), CASP5 (gene 838) (P51878 whole entry, looked up): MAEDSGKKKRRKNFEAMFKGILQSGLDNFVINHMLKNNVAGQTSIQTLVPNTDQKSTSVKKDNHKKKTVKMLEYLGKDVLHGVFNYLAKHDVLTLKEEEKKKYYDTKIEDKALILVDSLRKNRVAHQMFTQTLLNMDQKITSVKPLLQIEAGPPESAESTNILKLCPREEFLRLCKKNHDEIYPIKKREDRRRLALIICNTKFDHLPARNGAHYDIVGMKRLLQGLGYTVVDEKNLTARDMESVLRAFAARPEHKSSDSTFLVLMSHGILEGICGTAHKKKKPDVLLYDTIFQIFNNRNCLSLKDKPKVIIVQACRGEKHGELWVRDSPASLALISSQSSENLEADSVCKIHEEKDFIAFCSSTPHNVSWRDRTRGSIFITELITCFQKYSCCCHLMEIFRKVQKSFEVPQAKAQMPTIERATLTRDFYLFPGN
# Chain of human Caspase 4 (CASP4), CASP4 (gene 837) (P49662 whole entry, looked up): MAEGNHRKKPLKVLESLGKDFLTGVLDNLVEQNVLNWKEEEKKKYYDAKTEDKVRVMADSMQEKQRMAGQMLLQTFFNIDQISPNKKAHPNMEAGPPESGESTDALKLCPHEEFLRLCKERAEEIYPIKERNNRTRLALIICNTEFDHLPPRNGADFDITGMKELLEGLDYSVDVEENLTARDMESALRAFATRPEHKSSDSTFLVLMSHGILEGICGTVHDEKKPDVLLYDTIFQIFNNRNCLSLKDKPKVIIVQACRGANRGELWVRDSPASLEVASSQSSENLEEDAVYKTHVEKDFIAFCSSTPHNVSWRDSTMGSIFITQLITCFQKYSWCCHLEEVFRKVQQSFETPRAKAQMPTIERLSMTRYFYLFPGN
# Chain of human AKT serine/threonine Kinase 2 (AKT2), AKT2 (gene 208) (P31751 whole entry, looked up): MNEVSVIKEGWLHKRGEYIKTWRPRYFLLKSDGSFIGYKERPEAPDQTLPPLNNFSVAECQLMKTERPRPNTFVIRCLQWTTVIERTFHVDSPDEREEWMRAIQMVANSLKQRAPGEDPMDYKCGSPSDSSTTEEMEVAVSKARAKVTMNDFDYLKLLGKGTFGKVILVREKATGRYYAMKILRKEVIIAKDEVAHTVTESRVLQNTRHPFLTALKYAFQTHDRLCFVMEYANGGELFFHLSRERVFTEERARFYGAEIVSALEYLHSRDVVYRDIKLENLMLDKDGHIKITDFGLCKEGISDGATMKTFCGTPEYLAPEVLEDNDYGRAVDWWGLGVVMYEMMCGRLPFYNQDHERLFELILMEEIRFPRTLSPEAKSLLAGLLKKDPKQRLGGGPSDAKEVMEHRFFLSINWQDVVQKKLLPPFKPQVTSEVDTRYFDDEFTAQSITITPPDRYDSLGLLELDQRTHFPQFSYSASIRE
# Chain of human Casein Kinase 1-delta (CK1D), CSNK1D (gene 1453) (P48730 whole entry, looked up): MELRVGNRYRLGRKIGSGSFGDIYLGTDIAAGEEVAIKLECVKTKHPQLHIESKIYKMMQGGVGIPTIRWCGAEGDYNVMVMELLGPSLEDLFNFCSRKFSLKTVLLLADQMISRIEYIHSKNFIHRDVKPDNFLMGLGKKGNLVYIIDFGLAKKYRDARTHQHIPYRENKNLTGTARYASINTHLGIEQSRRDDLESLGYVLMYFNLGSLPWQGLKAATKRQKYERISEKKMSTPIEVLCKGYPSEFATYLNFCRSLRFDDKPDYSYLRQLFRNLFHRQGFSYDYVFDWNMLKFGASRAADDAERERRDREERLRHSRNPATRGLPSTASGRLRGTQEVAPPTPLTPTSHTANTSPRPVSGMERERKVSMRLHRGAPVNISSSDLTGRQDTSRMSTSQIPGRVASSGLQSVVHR
# Chain of human Caspase 8 (CASP8), CASP8 (gene 841) (Q14790 whole entry, looked up): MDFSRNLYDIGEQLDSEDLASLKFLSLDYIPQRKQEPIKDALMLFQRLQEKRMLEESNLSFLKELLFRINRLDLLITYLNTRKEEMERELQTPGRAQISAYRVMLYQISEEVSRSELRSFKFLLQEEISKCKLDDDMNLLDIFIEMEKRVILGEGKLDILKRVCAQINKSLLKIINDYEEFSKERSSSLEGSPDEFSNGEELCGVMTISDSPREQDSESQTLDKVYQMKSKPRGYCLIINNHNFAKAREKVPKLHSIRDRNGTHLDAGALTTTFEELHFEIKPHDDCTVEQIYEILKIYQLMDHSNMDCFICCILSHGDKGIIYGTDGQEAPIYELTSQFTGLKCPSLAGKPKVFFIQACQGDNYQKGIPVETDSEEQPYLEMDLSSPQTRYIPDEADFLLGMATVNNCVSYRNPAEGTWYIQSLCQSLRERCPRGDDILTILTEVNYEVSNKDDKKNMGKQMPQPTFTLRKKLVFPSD
# Chain of human Beta-secretase (BACE), BACE1 (gene 23621) (P56817 whole entry, looked up): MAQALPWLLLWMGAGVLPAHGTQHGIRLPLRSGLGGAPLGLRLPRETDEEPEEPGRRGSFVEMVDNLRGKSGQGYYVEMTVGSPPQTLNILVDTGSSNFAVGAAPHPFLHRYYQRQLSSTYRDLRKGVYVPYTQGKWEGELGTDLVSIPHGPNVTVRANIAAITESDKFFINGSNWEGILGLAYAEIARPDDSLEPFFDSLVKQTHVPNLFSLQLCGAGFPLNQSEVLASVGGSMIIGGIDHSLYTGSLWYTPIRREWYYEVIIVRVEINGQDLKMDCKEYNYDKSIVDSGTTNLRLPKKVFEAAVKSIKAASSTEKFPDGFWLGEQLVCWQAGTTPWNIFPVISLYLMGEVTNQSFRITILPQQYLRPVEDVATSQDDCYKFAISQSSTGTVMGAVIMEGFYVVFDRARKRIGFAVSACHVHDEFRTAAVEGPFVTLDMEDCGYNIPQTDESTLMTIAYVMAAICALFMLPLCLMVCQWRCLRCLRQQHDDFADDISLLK
# Chain of human Casein Kinase 2- alpha 2 beta 2 (CK2a2b2), CSNK2A1 (gene 1457) (P68400 whole entry, looked up): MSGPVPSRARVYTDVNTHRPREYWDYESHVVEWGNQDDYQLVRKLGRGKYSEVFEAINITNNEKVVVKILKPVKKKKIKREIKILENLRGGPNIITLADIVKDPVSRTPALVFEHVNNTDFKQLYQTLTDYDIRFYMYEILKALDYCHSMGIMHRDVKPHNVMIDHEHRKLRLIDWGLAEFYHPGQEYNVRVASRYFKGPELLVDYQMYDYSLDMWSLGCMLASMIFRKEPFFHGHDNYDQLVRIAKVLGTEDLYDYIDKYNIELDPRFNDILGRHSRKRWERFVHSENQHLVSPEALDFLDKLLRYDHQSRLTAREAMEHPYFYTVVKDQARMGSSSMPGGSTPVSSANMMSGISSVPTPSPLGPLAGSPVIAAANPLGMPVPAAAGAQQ
# Chain of human Aurora Kinase A - serine/threonine-protein Kinase 6 (AurA), AURKA (gene 6790) (O14965 whole entry, looked up): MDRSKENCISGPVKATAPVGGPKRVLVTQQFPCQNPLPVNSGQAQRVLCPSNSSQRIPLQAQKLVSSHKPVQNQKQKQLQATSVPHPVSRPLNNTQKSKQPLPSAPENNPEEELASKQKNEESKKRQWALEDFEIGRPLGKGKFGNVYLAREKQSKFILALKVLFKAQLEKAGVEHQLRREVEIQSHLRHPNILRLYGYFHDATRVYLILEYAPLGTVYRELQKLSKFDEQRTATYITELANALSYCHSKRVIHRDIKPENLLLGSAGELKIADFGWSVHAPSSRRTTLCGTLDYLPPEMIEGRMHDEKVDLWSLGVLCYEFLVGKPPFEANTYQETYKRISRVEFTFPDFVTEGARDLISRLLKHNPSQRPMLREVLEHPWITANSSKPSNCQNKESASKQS
# Chain of Caspase-3 (Homo sapiens) (P42574 whole entry, looked up): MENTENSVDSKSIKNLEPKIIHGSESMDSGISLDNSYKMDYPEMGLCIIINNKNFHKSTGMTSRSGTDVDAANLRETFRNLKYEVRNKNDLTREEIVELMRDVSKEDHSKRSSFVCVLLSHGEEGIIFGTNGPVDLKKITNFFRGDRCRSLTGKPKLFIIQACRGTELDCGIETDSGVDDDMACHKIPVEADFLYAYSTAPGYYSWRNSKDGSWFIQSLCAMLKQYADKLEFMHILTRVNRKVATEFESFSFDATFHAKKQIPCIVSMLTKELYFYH
smiles,measurement,setting,value
COc1nc(C)nc(NC(=O)NS(=O)(=O)c2ccccc2Cl)n1,outcome,CDK2 (gene 1017),inactive
COC(=O)C(C)Oc1ccc(Oc2ccc(Cl)cc2Cl)cc1 (stereo not drawn),AC50,[1],5.69 µM (active) and 16.3 µM (active) and 5.37 µM (active)
CCCC1COC(Cn2cncn2)(c2ccc(Cl)cc2Cl)O1 (stereo not drawn),outcome,[2],inactive
Cc1ccc(-c2c(Cl)nc(C#N)n2S(=O)(=O)N(C)C)cc1,outcome,[1],inactive
same,AC50,[3],23.5 µM (active)
same,AC50,[4],6.49 µM (active)
same,outcome,[5],inactive
CNC(=S)S,outcome,[2],inactive
same,outcome,[1],inactive
same,outcome,[6],inactive
same,outcome,[3],inactive
same,outcome,[7],inactive
same,outcome,[8],inactive
same,outcome,[4],inactive
same,outcome,[5],inactive
C#CCOS(=O)OC1CCCCC1Oc1ccc(C(C)(C)C)cc1 (stereo not drawn),outcome,Caspase-3 (Homo sapiens),inactive
same,AC50,[1],14.8 µM (active)
COc1ccc(C(c2ccc(OC)cc2)C(Cl)(Cl)Cl)cc1,AC50,[2],25 µM (active)
same,AC50,[1],33.9 µM (active)
Cc1c(F)c(F)c(COC(=O)C2C(/C=C(\Cl)C(F)(F)F)C2(C)C)c(F)c1F (stereo not drawn),outcome,[1],inactive
COC(=O)N(OC)c1ccccc1COc1ccn(-c2ccc(Cl)cc2)n1,AC50,[1],11.6 µM (active)
COc1nc(NC(C)C)nc(NC(C)C)n1,outcome,[2],inactive
Fc1ccc(Oc2ccnc3cc(Cl)cc(Cl)c23)cc1,outcome,[3],inactive
same,outcome,[8],inactive
CO/C=C(/C(=O)OC)c1ccccc1Oc1cc(Oc2ccccc2C#N)ncn1,outcome,[2],inactive
same,outcome,[7],inactive
O=C(Nc1ccccc1)Nc1ccnc(Cl)c1,outcome,[2],inactive
same,AC50,[1],5.29 µM (active)
Oc1ccccc1-c1ccccc1,outcome,[3],inactive
CCNc1nc(Cl)nc(NCC)n1,outcome,[5],inactive
Cc1cc(Cl)ccc1OCC(=O)O,AC50,[4],16.2 µM (active)
CC(C)Oc1cc(-n2nc(C(C)(C)C)oc2=O)c(Cl)cc1Cl,outcome,[1],inactive
same,outcome,[7],inactive
CCCN(CCC)c1c([N+](=O)[O-])cc(S(N)(=O)=O)cc1[N+](=O)[O-],outcome,[3],inactive
same,outcome,CDK2 (gene 1017),inactive
same,outcome,[5],inactive
CC(Oc1ccc(Cl)cc1Cl)C(=O)O (stereo not drawn),outcome,Caspase-3 (Homo sapiens),inactive
CCCCNC(=O)n1c(NC(=O)OC)nc2ccccc21,outcome,[3],inactive
same,outcome,[5],inactive
O=C(O)COc1nc(Cl)c(Cl)cc1Cl,AC50,[4],13.9 µM (active)
N#Cc1cc(Br)c(O)c(Br)c1,outcome,[3],inactive
same,outcome,[8],inactive
same,AC50,[4],13 µM (active)
CCCCC(CC)COC(=O)c1ccccc1C(=O)OCC(CC)CCCC (stereo not drawn),outcome,[5],inactive
C=CCC1=C(C)C(OC(=O)C2C(C=C(C)C)C2(C)C)CC1=O (stereo not drawn),outcome,[1],inactive
CCCCOC(=O)c1ccccc1C(=O)OCCCC,outcome,[1],inactive
CCNc1nc(Cl)nc(NC(C)C)n1,outcome,CDK2 (gene 1017),inactive
same,outcome,[5],inactive
COc1nc(C)nc(NC(=O)NS(=O)(=O)c2ccccc2CCC(F)(F)F)n1,outcome,[6],inactive
CCOP(=S)(OCC)SCn1c(=O)oc2cc(Cl)ccc21,AC50,[1],14.4 µM (active)
CS/C(C)=N/OC(=O)N(C)SN(C)C(=O)O/N=C(\C)SC,outcome,[6],inactive
CC(C)C1(C)N=C(c2nc3ccccc3cc2C(=O)O)NC1=O (stereo not drawn),outcome,[7],inactive
CON(C)C(=O)Nc1ccc(Cl)c(Cl)c1,outcome,[4],inactive
